# Experimental data taken from PMC7862700, “An all-to-all approach to the identification of sequence-specific readers for epigenetic DNA modifications on cytosine”.
# Assays:
# Test in all cases: DAPPL (digital affinity profiling via proximity ligation, sequencing); 10 mM Tris-HCl pH 7.5, 50 mM NaCl, 1 mM DTT, 4% glycerol, room temperature, 30 min; GST-TFs on glutathione beads, 16-mer random dsDNA library, 0.1% formaldehyde crosslink after washing; high values mean tight binding
# FLI1 = molecular target: T1, FLI1 (Homo sapiens, UniProt Q01543 1-452); details: protein: recombinant; tags: N-terminal GST; dsDNA, one strand shown
# T1 sequence: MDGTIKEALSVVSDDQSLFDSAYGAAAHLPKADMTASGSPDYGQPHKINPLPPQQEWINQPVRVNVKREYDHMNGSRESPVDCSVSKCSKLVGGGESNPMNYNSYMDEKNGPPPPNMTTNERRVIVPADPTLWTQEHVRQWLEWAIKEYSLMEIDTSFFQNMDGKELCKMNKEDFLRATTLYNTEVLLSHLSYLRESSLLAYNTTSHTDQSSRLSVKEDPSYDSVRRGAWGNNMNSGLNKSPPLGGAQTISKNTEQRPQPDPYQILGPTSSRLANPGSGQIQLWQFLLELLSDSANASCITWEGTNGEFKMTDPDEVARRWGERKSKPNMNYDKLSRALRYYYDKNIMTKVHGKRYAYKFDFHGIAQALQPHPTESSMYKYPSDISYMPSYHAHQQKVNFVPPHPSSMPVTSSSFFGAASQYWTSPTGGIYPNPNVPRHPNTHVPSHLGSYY
# Procedure, shortened: (§1)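 Human transcription factors carrying a GST fusion were produced in yeast, bound to glutathione beads, tagged with DNA barcodes and pooled together with a tag-only sample. Each pool was held with 200 nmole of a random double-stranded 16-mer DNA library in Tris/NaCl/DTT/glycerol buffer for 30 min at room temperature, then washed, crosslinked in 0.1% formaldehyde, proximity-ligated with BsaI/T4 ligase (1 h, 37 °C), PCR-amplified and sequenced on an Illumina NextSeq500. Binding signal is the read frequency of each hexamer for a given factor divided by its frequency in the tag-only sample.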
# ELK1 = molecular target: T2, ELK1 (Homo sapiens, UniProt P19419 1-428); details: protein: recombinant; tags: N-terminal GST; dsDNA, one strand shown
# T2 sequence: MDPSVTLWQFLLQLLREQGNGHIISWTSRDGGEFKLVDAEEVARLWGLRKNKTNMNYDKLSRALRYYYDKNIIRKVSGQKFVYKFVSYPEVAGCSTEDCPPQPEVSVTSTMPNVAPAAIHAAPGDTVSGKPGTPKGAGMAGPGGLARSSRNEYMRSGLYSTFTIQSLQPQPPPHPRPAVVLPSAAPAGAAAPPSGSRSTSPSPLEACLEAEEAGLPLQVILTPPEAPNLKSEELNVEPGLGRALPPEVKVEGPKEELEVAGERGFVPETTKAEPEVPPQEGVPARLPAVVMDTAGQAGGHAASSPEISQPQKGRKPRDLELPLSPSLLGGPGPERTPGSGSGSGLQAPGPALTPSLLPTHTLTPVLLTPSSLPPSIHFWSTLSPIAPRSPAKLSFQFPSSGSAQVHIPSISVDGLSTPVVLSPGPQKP
# Procedure, shortened: as §1
# GABPA = molecular target: T3, GABPA (Homo sapiens, UniProt Q06546 1-454); details: protein: recombinant; tags: N-terminal GST; dsDNA, one strand shown
# T3 sequence: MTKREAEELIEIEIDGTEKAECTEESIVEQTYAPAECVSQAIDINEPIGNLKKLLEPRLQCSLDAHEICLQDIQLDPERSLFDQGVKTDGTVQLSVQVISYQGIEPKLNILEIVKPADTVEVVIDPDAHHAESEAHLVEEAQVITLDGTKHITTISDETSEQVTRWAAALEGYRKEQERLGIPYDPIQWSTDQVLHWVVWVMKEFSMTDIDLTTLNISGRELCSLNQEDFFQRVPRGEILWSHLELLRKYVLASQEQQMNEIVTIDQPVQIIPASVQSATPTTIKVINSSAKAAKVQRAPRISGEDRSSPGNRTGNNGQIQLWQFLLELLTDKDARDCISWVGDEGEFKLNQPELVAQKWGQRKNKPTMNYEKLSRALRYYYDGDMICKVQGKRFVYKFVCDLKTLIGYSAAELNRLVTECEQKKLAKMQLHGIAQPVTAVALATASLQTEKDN
# Procedure, shortened: as §1
# ERG = molecular target: T4, ERG (Homo sapiens, UniProt P11308 1-479); details: protein: recombinant; tags: N-terminal GST; dsDNA, one strand shown
# T4 sequence: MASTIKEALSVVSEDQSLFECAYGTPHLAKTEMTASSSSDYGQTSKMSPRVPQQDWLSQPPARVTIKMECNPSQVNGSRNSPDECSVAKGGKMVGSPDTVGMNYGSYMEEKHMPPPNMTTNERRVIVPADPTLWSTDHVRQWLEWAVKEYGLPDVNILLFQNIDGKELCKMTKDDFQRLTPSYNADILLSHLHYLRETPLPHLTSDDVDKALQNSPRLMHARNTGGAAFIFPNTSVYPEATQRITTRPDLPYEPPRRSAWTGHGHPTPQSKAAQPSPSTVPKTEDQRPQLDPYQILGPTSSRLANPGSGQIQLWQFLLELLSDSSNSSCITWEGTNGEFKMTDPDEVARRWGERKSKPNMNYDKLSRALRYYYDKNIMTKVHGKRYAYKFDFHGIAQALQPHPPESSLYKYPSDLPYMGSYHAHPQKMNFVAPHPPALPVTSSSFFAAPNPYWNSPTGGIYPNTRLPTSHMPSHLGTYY
# Procedure, shortened: as §1
# ELF1 = ELF1 (Homo sapiens, UniProt P32519 1-619); details: protein: recombinant; tags: N-terminal GST; dsDNA, one strand shown
# Sequence of ELF1 (P32519 whole entry): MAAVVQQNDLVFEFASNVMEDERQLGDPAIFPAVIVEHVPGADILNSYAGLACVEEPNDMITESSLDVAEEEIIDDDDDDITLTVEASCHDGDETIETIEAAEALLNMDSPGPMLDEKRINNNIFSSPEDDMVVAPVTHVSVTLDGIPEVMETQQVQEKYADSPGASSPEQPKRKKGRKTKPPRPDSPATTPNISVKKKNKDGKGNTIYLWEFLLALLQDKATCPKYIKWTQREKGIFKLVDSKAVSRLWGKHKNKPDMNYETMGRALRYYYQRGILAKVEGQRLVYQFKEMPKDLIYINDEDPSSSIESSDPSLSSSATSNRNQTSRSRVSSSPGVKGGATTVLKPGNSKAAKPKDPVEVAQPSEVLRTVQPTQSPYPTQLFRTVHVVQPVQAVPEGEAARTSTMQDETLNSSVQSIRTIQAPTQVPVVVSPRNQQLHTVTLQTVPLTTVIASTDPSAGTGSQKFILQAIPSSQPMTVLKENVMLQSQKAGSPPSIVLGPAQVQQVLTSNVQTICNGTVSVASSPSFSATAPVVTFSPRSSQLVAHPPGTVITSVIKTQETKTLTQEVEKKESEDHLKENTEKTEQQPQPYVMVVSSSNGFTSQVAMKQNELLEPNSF
# Procedure, shortened: as §1
# EHF = molecular target: T5, EHF (Homo sapiens, UniProt Q9NZC4 1-300); details: protein: recombinant; tags: N-terminal GST; dsDNA, one strand shown
# T5 sequence: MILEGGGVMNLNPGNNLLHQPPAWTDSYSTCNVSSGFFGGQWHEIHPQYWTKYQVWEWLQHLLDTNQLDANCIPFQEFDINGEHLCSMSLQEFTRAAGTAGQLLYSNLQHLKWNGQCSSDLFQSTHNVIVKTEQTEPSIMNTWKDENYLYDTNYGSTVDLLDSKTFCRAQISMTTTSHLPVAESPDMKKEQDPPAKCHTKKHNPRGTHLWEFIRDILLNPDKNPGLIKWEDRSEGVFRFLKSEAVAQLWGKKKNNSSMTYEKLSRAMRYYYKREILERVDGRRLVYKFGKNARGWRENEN
# Procedure, shortened: as §1
# SPI1 = SPI1 (Homo sapiens, UniProt P17947 1-270); details: protein: recombinant; tags: N-terminal GST; dsDNA, one strand shown
# Procedure, shortened: as §1
# SPIB = SPIB (Homo sapiens, UniProt Q01892 1-262); details: protein: recombinant; tags: N-terminal GST; dsDNA, one strand shown
# Sequence of SPIB (Q01892 whole entry): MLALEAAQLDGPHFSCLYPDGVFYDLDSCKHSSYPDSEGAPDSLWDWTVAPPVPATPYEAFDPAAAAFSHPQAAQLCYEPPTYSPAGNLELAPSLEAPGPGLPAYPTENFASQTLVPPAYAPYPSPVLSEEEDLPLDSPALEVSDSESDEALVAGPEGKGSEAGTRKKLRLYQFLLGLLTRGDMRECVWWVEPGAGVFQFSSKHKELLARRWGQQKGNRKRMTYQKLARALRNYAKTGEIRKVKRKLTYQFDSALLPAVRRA
# Procedure, shortened: as §1
# ELK3 = molecular target: T6, ELK3 (Homo sapiens, UniProt P41970 1-407); details: protein: recombinant; tags: N-terminal GST; dsDNA, one strand shown
# T6 sequence: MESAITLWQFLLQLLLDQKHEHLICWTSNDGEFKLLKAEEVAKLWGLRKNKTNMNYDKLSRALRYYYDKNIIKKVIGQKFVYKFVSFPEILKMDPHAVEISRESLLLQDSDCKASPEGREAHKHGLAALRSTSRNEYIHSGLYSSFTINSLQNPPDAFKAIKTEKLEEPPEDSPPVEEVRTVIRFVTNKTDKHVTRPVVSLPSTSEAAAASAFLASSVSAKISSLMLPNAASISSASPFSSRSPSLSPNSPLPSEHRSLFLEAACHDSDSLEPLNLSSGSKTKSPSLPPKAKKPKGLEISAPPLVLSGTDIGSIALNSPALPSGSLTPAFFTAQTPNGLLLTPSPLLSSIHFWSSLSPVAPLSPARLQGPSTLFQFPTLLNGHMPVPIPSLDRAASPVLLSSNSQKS
# Procedure, shortened: as §1
# FEV = molecular target: T7, FEV (Homo sapiens, UniProt Q99581 1-238); details: protein: recombinant; tags: N-terminal GST; dsDNA, one strand shown
# T7 sequence: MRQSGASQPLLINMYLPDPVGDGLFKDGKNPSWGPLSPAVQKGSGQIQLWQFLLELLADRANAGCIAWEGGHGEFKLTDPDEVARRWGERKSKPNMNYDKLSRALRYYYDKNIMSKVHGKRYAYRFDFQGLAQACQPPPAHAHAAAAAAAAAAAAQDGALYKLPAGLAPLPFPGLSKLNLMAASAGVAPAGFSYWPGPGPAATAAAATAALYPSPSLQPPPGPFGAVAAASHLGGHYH
# Procedure, shortened: as §1
# ETV5 = ETV5 (Homo sapiens, UniProt P41161 1-510); details: protein: recombinant; tags: N-terminal GST; dsDNA, one strand shown
# Sequence of ETV5 (P41161 whole entry): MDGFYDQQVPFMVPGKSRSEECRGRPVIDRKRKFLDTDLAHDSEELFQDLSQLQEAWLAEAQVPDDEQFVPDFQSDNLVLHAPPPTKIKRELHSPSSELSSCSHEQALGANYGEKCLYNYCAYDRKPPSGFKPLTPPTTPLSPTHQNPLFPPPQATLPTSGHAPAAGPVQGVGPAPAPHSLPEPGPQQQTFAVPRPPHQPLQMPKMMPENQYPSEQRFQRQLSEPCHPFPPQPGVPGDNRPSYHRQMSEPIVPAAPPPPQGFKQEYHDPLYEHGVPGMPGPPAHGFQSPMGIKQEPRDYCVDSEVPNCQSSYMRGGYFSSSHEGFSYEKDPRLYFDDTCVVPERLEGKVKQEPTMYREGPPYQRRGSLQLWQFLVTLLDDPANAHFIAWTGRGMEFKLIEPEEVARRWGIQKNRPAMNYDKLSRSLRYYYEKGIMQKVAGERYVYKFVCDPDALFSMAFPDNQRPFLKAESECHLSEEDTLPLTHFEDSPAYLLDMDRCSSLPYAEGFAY
# Procedure, shortened: as §1
# HSF1 = HSF1 (Homo sapiens, UniProt Q00613 1-529); details: protein: recombinant; tags: N-terminal GST; chain copies: 3; dsDNA, one strand shown
# Sequence of HSF1 (Q00613 whole entry): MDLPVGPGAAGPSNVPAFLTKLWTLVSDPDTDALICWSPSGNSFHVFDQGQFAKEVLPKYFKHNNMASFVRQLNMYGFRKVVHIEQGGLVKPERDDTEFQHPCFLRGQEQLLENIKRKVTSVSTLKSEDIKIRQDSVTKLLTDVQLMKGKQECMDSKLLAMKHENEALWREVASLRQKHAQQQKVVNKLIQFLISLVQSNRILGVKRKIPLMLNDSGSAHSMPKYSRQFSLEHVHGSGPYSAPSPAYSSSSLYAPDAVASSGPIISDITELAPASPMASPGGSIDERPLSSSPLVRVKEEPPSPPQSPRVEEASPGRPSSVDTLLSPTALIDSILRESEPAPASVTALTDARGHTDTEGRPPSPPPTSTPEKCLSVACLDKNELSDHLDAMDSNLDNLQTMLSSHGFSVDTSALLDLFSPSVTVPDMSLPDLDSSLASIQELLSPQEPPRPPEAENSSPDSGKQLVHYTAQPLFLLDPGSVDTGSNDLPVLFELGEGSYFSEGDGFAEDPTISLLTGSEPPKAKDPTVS
# Procedure, shortened: as §1
# SPIC = molecular target: T8, SPIC (Homo sapiens, UniProt Q8N5J4 1-248); details: protein: recombinant; tags: N-terminal GST; dsDNA, one strand shown
# T8 sequence: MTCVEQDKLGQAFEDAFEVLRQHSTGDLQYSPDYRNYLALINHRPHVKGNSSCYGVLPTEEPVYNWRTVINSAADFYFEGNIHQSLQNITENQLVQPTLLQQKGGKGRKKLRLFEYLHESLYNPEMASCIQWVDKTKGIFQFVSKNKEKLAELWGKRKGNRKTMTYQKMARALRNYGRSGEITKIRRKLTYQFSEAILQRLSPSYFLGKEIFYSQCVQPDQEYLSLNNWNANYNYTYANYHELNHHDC
# Procedure, shortened: as §1
# ELF4 = ELF4 (Homo sapiens, UniProt Q99607 1-663); details: protein: recombinant; tags: N-terminal GST; dsDNA, one strand shown
# Sequence of ELF4 (Q99607 whole entry): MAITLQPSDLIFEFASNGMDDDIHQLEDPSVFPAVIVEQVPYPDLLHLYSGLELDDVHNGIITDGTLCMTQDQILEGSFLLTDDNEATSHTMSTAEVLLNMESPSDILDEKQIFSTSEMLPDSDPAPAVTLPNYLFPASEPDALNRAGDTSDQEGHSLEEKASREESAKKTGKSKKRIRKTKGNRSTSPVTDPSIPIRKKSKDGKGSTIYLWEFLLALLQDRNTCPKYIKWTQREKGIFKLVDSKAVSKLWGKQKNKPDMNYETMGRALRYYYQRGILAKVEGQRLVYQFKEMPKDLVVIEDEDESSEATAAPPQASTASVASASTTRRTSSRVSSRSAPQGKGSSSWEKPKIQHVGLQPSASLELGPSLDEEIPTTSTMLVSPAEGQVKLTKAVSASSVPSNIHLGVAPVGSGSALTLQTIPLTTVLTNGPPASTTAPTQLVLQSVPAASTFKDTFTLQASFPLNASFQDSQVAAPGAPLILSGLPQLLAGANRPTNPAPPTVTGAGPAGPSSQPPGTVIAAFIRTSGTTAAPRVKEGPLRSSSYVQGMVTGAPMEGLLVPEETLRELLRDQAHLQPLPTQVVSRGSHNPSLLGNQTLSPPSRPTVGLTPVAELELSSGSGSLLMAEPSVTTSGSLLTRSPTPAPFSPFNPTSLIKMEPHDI
# Procedure, shortened: as §1
# ELK4 = molecular target: T9, ELK4 (Homo sapiens, UniProt P28324-2 1-405); details: protein: recombinant; tags: N-terminal GST; dsDNA, one strand shown
# T9 sequence: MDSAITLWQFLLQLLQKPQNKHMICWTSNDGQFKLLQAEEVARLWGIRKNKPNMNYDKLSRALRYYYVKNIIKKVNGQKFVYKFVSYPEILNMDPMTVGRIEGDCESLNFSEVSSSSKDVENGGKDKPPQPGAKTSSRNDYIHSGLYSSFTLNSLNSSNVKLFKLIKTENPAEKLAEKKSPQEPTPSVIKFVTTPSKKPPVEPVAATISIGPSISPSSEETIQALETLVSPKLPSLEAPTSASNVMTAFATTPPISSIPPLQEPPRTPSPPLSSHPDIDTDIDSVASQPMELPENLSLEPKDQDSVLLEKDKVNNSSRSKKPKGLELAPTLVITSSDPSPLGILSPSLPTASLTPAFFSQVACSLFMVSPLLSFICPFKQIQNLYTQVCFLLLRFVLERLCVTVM
# Procedure, shortened: as §1
# ETV2 = molecular target: T10, ETV2 (Homo sapiens, UniProt O00321 1-342); details: protein: recombinant; tags: N-terminal GST; dsDNA, one strand shown
# T10 sequence: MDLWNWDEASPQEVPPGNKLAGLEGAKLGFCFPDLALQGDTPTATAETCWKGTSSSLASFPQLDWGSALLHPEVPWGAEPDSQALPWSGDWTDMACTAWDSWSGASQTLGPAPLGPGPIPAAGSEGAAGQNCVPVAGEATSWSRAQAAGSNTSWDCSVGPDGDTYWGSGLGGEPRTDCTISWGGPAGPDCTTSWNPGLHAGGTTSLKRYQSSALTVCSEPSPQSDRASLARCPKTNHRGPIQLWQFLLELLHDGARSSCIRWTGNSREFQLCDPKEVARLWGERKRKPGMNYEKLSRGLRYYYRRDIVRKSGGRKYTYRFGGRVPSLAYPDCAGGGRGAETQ
# Procedure, shortened: as §1
# ELF3 = molecular target: T11, ELF3 (Homo sapiens, UniProt P78545 1-371); details: protein: recombinant; tags: N-terminal GST; dsDNA, one strand shown
# T11 sequence: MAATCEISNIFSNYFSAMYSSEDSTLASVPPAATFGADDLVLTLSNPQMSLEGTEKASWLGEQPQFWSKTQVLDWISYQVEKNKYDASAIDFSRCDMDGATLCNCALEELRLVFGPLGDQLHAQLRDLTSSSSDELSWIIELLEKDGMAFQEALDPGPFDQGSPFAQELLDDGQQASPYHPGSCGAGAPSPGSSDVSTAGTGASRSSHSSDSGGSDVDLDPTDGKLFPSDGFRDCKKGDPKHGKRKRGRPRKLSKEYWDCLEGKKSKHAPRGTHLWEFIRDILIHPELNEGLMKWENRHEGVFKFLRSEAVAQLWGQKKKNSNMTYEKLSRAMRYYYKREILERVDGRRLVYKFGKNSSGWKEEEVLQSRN
# Procedure, shortened: as §1
# CRX = CRX (Homo sapiens, UniProt O43186 1-299); details: protein: recombinant; tags: N-terminal GST; dsDNA, one strand shown
# Sequence of CRX (O43186 whole entry): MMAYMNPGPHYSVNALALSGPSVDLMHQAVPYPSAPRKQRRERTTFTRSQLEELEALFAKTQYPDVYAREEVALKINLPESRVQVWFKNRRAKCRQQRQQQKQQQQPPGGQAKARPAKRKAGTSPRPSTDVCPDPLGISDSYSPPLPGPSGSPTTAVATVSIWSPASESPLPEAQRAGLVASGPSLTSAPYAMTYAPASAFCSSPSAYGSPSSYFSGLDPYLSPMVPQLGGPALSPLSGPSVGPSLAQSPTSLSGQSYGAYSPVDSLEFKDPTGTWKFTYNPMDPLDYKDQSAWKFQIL
# Procedure, shortened: as §1
# ETV1 = ETV1 (Homo sapiens, UniProt P50549 1-477); details: protein: recombinant; tags: N-terminal GST; dsDNA, one strand shown
# Sequence of ETV1 (P50549 whole entry): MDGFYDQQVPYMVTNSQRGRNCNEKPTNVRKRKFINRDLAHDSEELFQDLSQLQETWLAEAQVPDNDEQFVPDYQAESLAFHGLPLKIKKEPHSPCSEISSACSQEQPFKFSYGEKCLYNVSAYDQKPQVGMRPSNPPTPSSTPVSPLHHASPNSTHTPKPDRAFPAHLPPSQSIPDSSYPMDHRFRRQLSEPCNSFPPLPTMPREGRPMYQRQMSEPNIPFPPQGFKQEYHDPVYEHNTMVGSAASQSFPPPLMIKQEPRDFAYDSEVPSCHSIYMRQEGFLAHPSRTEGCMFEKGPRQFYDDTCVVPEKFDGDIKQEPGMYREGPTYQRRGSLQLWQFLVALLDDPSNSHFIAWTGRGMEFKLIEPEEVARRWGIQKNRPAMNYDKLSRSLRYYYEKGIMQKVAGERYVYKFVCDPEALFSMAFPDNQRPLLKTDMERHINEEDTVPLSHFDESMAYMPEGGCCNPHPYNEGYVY
# Procedure, shortened: as §1
sequence,measurement,setting,value
TTACCG,binding signal,FLI1,"1.16 fold enrichment (6-mer frequency, TF over GST control)"
same,binding signal,ELK1,"1.16 fold enrichment (6-mer frequency, TF over GST control)"
same,binding signal,GABPA,"1.12 fold enrichment (6-mer frequency, TF over GST control)"
same,binding signal,ERG,"1.2 fold enrichment (6-mer frequency, TF over GST control)"
same,binding signal,ELF1,"1.11 fold enrichment (6-mer frequency, TF over GST control)"
same,binding signal,EHF,"1.24 fold enrichment (6-mer frequency, TF over GST control)"
same,binding signal,SPI1,"1.17 fold enrichment (6-mer frequency, TF over GST control)"
same,binding signal,SPIB,"1.15 fold enrichment (6-mer frequency, TF over GST control)"
same,binding signal,ELK3,"1.18 fold enrichment (6-mer frequency, TF over GST control)"
same,binding signal,FEV,"1.26 fold enrichment (6-mer frequency, TF over GST control)"
same,binding signal,ETV5,"1.23 fold enrichment (6-mer frequency, TF over GST control)"
same,binding signal,HSF1,"1.25 fold enrichment (6-mer frequency, TF over GST control)"
same,binding signal,SPIC,"1.16 fold enrichment (6-mer frequency, TF over GST control)"
same,binding signal,ELF4,"1.13 fold enrichment (6-mer frequency, TF over GST control)"
same,binding signal,ELK4,"1.16 fold enrichment (6-mer frequency, TF over GST control)"
same,binding signal,ETV2,"1.12 fold enrichment (6-mer frequency, TF over GST control)"
same,binding signal,ELF3,"1.2 fold enrichment (6-mer frequency, TF over GST control)"
same,binding signal,CRX,"1.74 fold enrichment (6-mer frequency, TF over GST control)"
same,binding signal,ETV1,"1.14 fold enrichment (6-mer frequency, TF over GST control)"
